SUMO Mot1 rescue = yeast Mot1-301 growth rescue at high temperature, primary screen, SUMOylation pathway inhibitor project, S. cerevisiae, ATP luminescence, 38.5C; S. cerevisiae Mot1-301 growth rescue; percent above DMSO median, 100 means doubled; growth rescue, % at 18.8 µM; 320,000 tested, 1% active; AID 2716, 2010;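 active = every valid replicate shows activation above 250% relative to neutral control wells; inactive = the rest, any valid replicate at or below 250%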;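 note: OY570 slx delta 5 strain wells were the positive control but not used for scaling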
AI-2 QS modul = Vibrio harveyi AI-2 quorum sensing modulators, primary screen, JMH597 strain, luminescence/OD600 ratio. Vibrio harveyi JMH597 AI-2 luminescence/OD600 ratio, 9 h; stronger effect = lower value; strain lacks LuxN and CqsS sensors; 0 = neutral-control median. activity change, % at 7.5 µM. 300,000 tested, 0.4% active. AID 2094, 2009; in the data active = activity change below about -75%, passing the limit was not always enough; inconclusive = no clear call, values can overlap the other calls;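 note: luminescence divided by OD600 gain over 9 h not by final OD600 alone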
ATG4B inhibitor = ATG4B protease inhibitors, primary screen, biochemical, fluorescence, uHTS; Cysteine protease ATG4B (Homo sapiens), Q9Y4P1; ATG4B cleavage of LC3-PLA2, NBD-HPC fluorescence, 1 h; inhibition, % at 8.33 µM; 340,000 tested, 0.51% active; in the data active = inhibition above about 40%
Target sequence (Q9Y4P1 whole entry, looked up): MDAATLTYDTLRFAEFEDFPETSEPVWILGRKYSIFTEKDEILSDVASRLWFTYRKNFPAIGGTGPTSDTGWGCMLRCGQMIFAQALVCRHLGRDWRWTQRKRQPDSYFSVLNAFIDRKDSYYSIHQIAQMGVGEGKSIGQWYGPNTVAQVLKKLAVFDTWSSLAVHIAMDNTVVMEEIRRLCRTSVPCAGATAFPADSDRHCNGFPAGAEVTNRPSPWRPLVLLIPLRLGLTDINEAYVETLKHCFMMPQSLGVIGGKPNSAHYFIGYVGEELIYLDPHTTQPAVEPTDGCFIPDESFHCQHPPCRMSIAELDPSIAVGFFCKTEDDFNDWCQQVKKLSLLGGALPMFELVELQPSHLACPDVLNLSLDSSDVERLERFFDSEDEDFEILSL
V-ATPase pH = regulators of yeast V-ATPase proton pumping, primary screen, pHLuorin cytosolic pH fluorescence | S. cerevisiae | response, % at 10 µM | 350,000 tested, 0.37% active | AID 504577, 2011; in the data active = response mostly above about 7.3%, no sharp cut-off; inactive = mostly below about 5.4%; note: actives read high
Efflux pump mplx = inhibitors of Candida efflux pumps in yeast, primary screen, S. cerevisiae, Nile Red, multiplex | S. cerevisiae Candida pump triplex | inhibition, % at 10 µM | 330,000 tested, 0.44% active;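 active = plate passing quality check with inhibition over a set limit, or well fluorescence over plate mean plus 4 SD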;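 note: Nile Red retained in pooled yeast measured as flow cytometry median fluorescence; 0% = buffer negative control and 100% = Enniatin B positive control; higher means more Nile Red kept so more efflux inhibition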
Yeast cmpd fluor = compound fluorescence in yeast efflux pump counter-screen; shares compounds with Efflux pump mplx; S. cerevisiae AD/pABC3, flow cytometry; fluorescence ratio to DMSO, % at 10 µM; 1,700 tested, 4% active;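 active = fluorescence ratio to DMSO above its plate's cutoff, the plate mean ratio plus 5 SD, cut at about 210% in these data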;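 note: unstained yeast with no Nile Red so the signal is compound autofluorescence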
Mdr1 pump inh = inhibitors of Candida albicans Mdr1 efflux, confirmation, flow cytometry, singleplex, Cherry Pick1 set | shares compounds with Efflux pump mplx | S. cerevisiae AD/CaMDR1, Nile Red efflux | inhibition, % at 10 µM | 1,700 tested, 1% active; in the data active = inhibition above about 26%;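 note: 0% = DMSO vehicle and 100% = reference inhibitor; higher means more Nile Red retained so more efflux inhibition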
Cdr2 pump inh = inhibitors of Candida albicans Cdr2 efflux pump, confirmation, S. cerevisiae AD/CaCDR2, flow cytometry, cherry pick 1, singleplex | shares compounds with Efflux pump mplx | Nile Red retention | Nile Red retention ratio vs DMSO, % at 10 µM | 1,700 tested, 4% active; in the data active = Nile Red retention ratio vs DMSO above about 190%;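 note: higher ratio means more blocking of Cdr2 efflux of the dye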
CaCdr1 efflux inh = inhibitors of Candida albicans Cdr1 efflux pump, confirmation, S. cerevisiae AD/CaCDR1, flow cytometry, cherry pick 1, singleplex | shares compounds with Efflux pump mplx | Nile Red efflux | inhibition, % at 10 µM | 1,700 tested, 1% active;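 active = inhibition above the screen-wide mean plus twice its standard deviation, cut at about 32% in these data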
* marks the source's active call; other numbers are inactive results; ? = inconclusive; nt = no result shown. This is a sample that favours compounds with a hit; in the whole collection about 2.5% have one here.

SMILES	SUMO Mot1 rescue	AI-2 QS modul	ATG4B inhibitor	V-ATPase pH	Efflux pump mplx	Yeast cmpd fluor	Mdr1 pump inh	Cdr2 pump inh	CaCdr1 efflux inh
COc1ccc(C(=O)/C=C/c2ccc(O)cc2)c(O)c1C/C=C(\C)CCC=C(C)C	nt	nt	-9	-3	1.3*	109	0	116	0
COc1ccc(C2NC(=O)NC(C)=C2C(=O)OC2CCC(C)CC2)cc1 (configuration not stated)	-8	13	-6	1	0	nt	nt	nt	nt
COc1cccc(NC(=O)c2cc3c(=O)n4ccccc4nc3n(CC(C)C)c2=N)c1	25	16	-2	-3	1.6*	99	0	95	0
O=C(NC(=S)Nc1ccc2[nH]c(=O)[nH]c2c1)c1ccccc1F	6	17	4	-1	0	105	0	93	0
CC1CCCCC12NC(=O)N(CC(=O)NC1CCCc3ccccc31)C2=O (configuration not stated)	-23	24	-6	1	0.9*	99	0	101	0
CC(Oc1ccccc1)C(=O)N(CCC1=CCCCC1)c1c(N)n(Cc2ccccc2)c(=O)[nH]c1=O (configuration not stated)	10	23	0	-1	6.2*	92	0	109	0
CC(C)C(NS(=O)(=O)c1ccc2c(c1)oc(=O)n2C)C(=O)N1CCN(Cc2ccccc2)CC1 (configuration not stated)	nt	nt	-9	2	0	nt	nt	nt	nt
Cc1nnc(NC(=O)c2sc3nc(-c4cccs4)cc(C(F)(F)F)c3c2N)s1	6	27	30	0	1.3*	131	0	137	0
Cn1cc(C(=O)NCN2CCCCC2)c2ccccc21	3	13	-2	1	0	nt	nt	nt	nt
CN(C(=O)c1ccc(NC(=O)Cc2cccc(NC(=O)C3CCN(C(=O)c4ccccc4)CC3)c2)cc1)C1CCCC1	14	nt	-10	1	0	nt	nt	nt	nt
O=C(N/N=C/C(Br)=C/c1ccccc1)c1ccncc1	100	17	-6	2	0	nt	nt	nt	nt
COc1ccc(CN2CCN(CCSc3ccc(C)cc3)CC2)c(OC)c1OC	38	23	1	2	0	nt	nt	nt	nt
CCOC(=O)c1c(NC(=O)Cn2nc(C(=O)O)c3ccccc3c2=O)sc2c1CCC(C)C2 (configuration not stated)	nt	-10	-5	8	0.5*	107	0	95	0
CSc1nsc(SC)c1C(=O)NC(=O)Nc1cccnc1	-21	21	-6	-3	0.8*	107	0	112	0
COc1cccc(-c2nnc(SC(C(=O)c3c[nH]c4ccccc34)c3ccccc3)n2C)c1 (configuration not stated)	-9	23	-3	-1	0.8*	103	0	104	0
CN1CCN(CCCNC(=O)CN2C(=O)COc3ccccc32)CC1	241	27	7	0	0	nt	nt	nt	nt
O=c1oc2ccccc2c2c1C(c1ccc(Cl)cc1)Nc1ccc3ccccc3c1-2 (configuration not stated)	-22	20	-8	-1	1.0*	103	0	114	0

Bioassay records (PubChem)
